Where a name gives a salt, the structure may show the parent alone.
Test system: PBMC-derived induced microglia-like cells (piMGLC)
Assay: synaptosome phagocytic index relative to DMSO control (fraction of DMSO); higher = more phagocytosis
Settings: concentration: 10 uM (2 uM for compounds listed in Table S2); pretreatment time: 24 h; assay time: 3 h

First: Cc1ccccc1C(OCCN(C)C)c1ccccc1 (configuration not stated) [Orphenadrine_(citrate)]
Second: CN1[C@@H]2CC[C@H]1C[C@@H](OC(c1ccccc1)c1ccccc1)C2 [Benztropine_(mesylate)]
The synaptosome phagocytic index of the first is higher: 1.23 for the first, 0.833 for the second.

First: CCc1cc2c(cc1-c1cnn(CC(=O)N(C)C)c1)C(C)(C)c1[nH]c3cc(C#N)ccc3c1C2=O
Second: Cc1cnc(NC(=O)C2=C(O)c3ccccc3S(=O)(=O)N2C)s1 [Meloxicam]
The synaptosome phagocytic index of the first is lower: 0.394 for the first, 0.731 for the second.

Compared with NC(=O)c1ccc(I)c([N+](=O)[O-])c1 [Iniparib], C[C@]1(c2nc3c(C(N)=O)cccc3[nH]2)CCCN1 [Veliparib] is lower in synaptosome phagocytic index: 0.96 for the first, 0.721 for the second.

First: CCc1cccc2c3c([nH]c12)C(CC)(CC(=O)O)OCC3 (configuration not stated) [Etodolac]
Second: N=C(N)NC(=O)Cc1c(Cl)cccc1Cl [Guanfacine_(hydrochloride)]
The synaptosome phagocytic index of the first is lower: 1.01 for the first, 1.13 for the second.

Going from CC1(C)O[C@@H]2[C@@H](CO[C@@]3(COS(N)(=O)=O)OC(C)(C)O[C@@H]23)O1 [Topiramate] to CC(=O)OCC(=O)[C@@]1(O)CC[C@H]2[C@@H]3CCC4=CC(=O)C=C[C@]4(C)[C@H]3[C@@H](O)C[C@@]21C [Prednisolone_acetate], the synaptosome phagocytic index falls from 1.08 to 0.605.

Going from Nc1nc2ccc(OC(F)(F)F)cc2s1 [Riluzole] to O=C(O)Cc1nn(Cc2nc3cc(C(F)(F)F)ccc3s2)c(=O)c2cscc12, the synaptosome phagocytic index falls from 0.991 to 0.982.

Going from O=c1ncn2nc(Sc3ccc(F)cc3F)ccc2c1-c1c(Cl)cccc1Cl [Neflamapimod] to CC(C)(O)CC(=O)NCCn1ccc2ncnc(Nc3ccc(Oc4cccc(C(F)(F)F)c4)c(Cl)c3)c21, the synaptosome phagocytic index rises from 0.984 to 1.04.

Compared with COC(=O)/C=C/c1ccc(O)c(OC)c1 [Ferulic_acid_methyl_ester], COc1cc(C(C)=O)ccc1OCCCN1CCC(c2noc3cc(F)ccc23)CC1 [Iloperidone] is higher in synaptosome phagocytic index: 0.783 for the first, 0.853 for the second.

Going from CC(=O)[C@H]1CC[C@H]2[C@@H]3CC=C4C[C@@H](O)CC[C@]4(C)[C@H]3CC[C@]12C [Pregnenolone] to CCC(CC)O[C@@H]1C=C(C(=O)O)C[C@H](N)[C@H]1NC(C)=O [Oseltamivir_acid], the synaptosome phagocytic index falls from 0.878 to 0.782.

First: CCCC(CCC)C(=O)O [Valproic_acid]
Second: CCC(C)C(N)C(=O)NCCN1CCOCC1 (configuration not stated) [LM11A-31_(dihydrochloride)]
The synaptosome phagocytic index of the first is lower: 0.68 for the first, 0.844 for the second.

Compared with CC(C)NCC(O)COc1ccc(CC(N)=O)cc1 (configuration not stated) [Atenolol], CC(C(=O)O)c1ccc(-c2ccccc2)c(F)c1 (configuration not stated) [Flurbiprofen] is lower in synaptosome phagocytic index: 0.717 for the first, 0.64 for the second.

First: Nc1nnc(-c2cccc(Cl)c2Cl)c(N)n1 [Lamotrigine]
Second: Nc1cccc2c1C(=O)N(C1CCC(=O)NC1=O)C2=O (configuration not stated) [Pomalidomide]
The synaptosome phagocytic index of the first is higher: 1.3 for the first, 0.545 for the second.

Going from Nc1nc(=O)n([C@@H]2CS[C@H](CO)O2)cc1F [Emtricitabine] to Cc1cn([C@H]2C=C[C@@H](CO)O2)c(=O)[nH]c1=O [Stavudine], the synaptosome phagocytic index falls from 0.777 to 0.555.

First: CCn1ncc2c(NC3CCOCC3)c(-c3nnc(Cc4sc(C)nc4C)o3)cnc21
Second: Cc1nc(Nc2ncc(C(=O)Nc3c(C)cccc3Cl)s2)cc(N2CCN(CCO)CC2)n1 [Dasatinib]
The synaptosome phagocytic index of the first is higher: 0.266 for the first, 0.243 for the second.

Going from O=S1(=O)N[C@H]2CCCN2c2ccccc21 to CN1CCN(C2=Nc3cc(Cl)ccc3Nc3ccccc32)CC1 [Clozapine], the synaptosome phagocytic index falls from 0.742 to 0.697.

First: C#Cc1cccc(Nc2ncnc3cc(OCCOC)c(OCCOC)cc23)c1 [Erlotinib]
Second: Cc1cc(Oc2cncnc2)cc(C(=O)Nc2ccc(F)cn2)n1 [Auglurant]
The synaptosome phagocytic index of the first is lower: 0.798 for the first, 1.03 for the second.

Compared with Cc1ccc(-c2ncn(-c3ccc(Nc4nccc(-c5cccc(N6CCOCC6)c5)n4)cc3)n2)cn1, Cc1nc2n(c(=O)c1CCN1CCC(c3noc4cc(F)ccc34)CC1)CCCC2 [Risperidone] is higher in synaptosome phagocytic index: 0.167 for the first, 0.887 for the second.

Going from NC1CCN(c2cccc(Cl)n2)CC1 to O=C(O)[C@H]1CSC(c2nc3cc4c(cc3s2)NCC4)=N1, the synaptosome phagocytic index rises from 0.648 to 0.923.

Work on C[C@@H]1O[C@@H]1P(=O)(O)O [Fosfomycin_(sodium)] yielded a synaptosome phagocytic index of 1.11.

Source: the supplement of paper PMC12339681
